The text below walks through data of publication PMC4552634, “A New Set of Chemical Starting Points with Plasmodium falciparum Transmission-Blocking Potential for Antimalarial Drug Discovery” (PLoS ONE, 2015).

About 3,200 (25%) of roughly 13,000 compounds showed an effect of 50% or more. The list shows a part of the results.

The assay concerns P. falciparum stage V gametocytes. Also noted: BacTiter-Glo ATP luminescence viability of purified stage V gametocytes in 384-well plates, per cent inhibition versus DMSO. As to conditions: 48 h, 5 µM; inhibitor.
A word on the % Inhibition: it is the change of the read-out against control, counted positive when it falls. With `CC(C)C[C@H](NC(=O)c1ccc(OCCN2CCOCC2)cc1)C(=O)N[C@H](/C=N/N1CCNC1=O)CCc1ccccc1` [TCMDC-136156], the “% Inhibition” value is on record as 19.17%. Under `O=C(Cc1cccc2ccccc12)N1CCc2cc3nccc(N4CCN5CCC[C@H]5C4)c3cc21` [TCMDC-140040] stands -3.161%. Under `Nc1c2ccccc2nc2ccc(Cl)cc12` [TCMDC-132029] stands 93.03%; under `CN1CCN(CCCNCc2cccc(Nc3nccc(Nc4ccc(Oc5ccccc5)cc4)n3)c2)CC1` [TCMDC-138616], 109.5%; under `COc1ccc(-c2c3c(=O)n(C)c(=O)n(C)c3c3nnc4ccccc4n23)cc1` [TCMDC-125099], -11.53%. As for `CC(Nc1ccc2c(c1)CCC2)C(=O)Nc1cc(C(F)(F)F)ccc1N1CCOCC1` (stereo not shown) [TCMDC-124858], the figure is 33.49%; as for `Cc1c(-c2ccccc2)ccc2[nH]cc(CC#N)c12` [TCMDC-139748], 49.07%; as for `CC(C)C[C@H](NC(=O)OC(C)(C)C)C(=O)Nc1ccc(Cc2ccc(NC(=O)[C@H](CC(C)C)NC(=O)OC(C)(C)C)cc2)cc1` [TCMDC-131866], -6.979%. Turning to `Cc1ccc(CN2CCN(Cc3cccc(NC(=O)c4ccc5ccccc5c4)c3)CC2)cc1C` [TCMDC-141887], the “% Inhibition” value turned out to be -29.11%. As for `Cc1nc2ccc([N+](=O)[O-])cc2c(=O)n1OCc1ccccc1` [TCMDC-131598], the figure is 18.76%. Turning to `CC(C)CN1CCC(N(C)c2cc(NC(=O)c3cccc(F)c3)ccn2)CC1` [TCMDC-135022], the “% Inhibition” value is -32.51%.

For `CN1CCC(Oc2ccc(CN3CC[C@H](NC(=O)c4cc(F)cc(F)c4)C3)c3ccccc23)C1` (stereo partly shown) [TCMDC-135275], the “% Inhibition” value is on record as 57.07%. As for `CCCCCCN(CCCCCC)CCCCNc1c2ccc(Cl)cc2nc2ccc(OC)cc12` [TCMDC-137520], the figure is 100.6%; as for `Cc1ccc(-c2ccc(NC(=O)N3CCc4cc(Br)c(N5CCN(C)CC5)cc43)cc2)cn1` [TCMDC-139294], -24.43%; as for `Cn1c(=O)c2nc(-c3ccc(Cl)cc3)nnc2n(CCCC#N)c1=O` [TCMDC-138537], 18.59%.

Consider `CCCC(C)Nc1nc(C)cc(NCCC(=O)Nc2ccccc2)n1` (stereo not shown) [TCMDC-134763], for which the “% Inhibition” value is 23.15%. Take `CN(C)CCCOc1ccccc1CN1CC[C@H](NC(=O)c2ccc(Cl)c(Cl)c2)C1` [TCMDC-140310]: the “% Inhibition” value was -1.9%. Under `COC(=O)c1cccc(CNCc2ccc(-c3cccc(-c4nc5ccccc5[nH]4)c3)cc2)c1.O=C(O)C(F)(F)F` [TCMDC-132555] stands 70.67%; under `CNCc1ccc(CN(C)c2nc(N)c3cc(OC)c(OC)cc3n2)cc1` [TCMDC-131896], 48.14%. Regarding `COc1ccc(CON2C(N)=NC(N)=NC2(C)C)cc1OC` [TCMDC-131587], the “% Inhibition” value came out at 8.467%. In the case of `COc1cc2ccccc2cc1CCNCCCCNCCc1cc2ccccc2cc1OC` [TCMDC-137944], the “% Inhibition” value is on record as 108%. As for `Cc1nc(Nc2cc(Cl)ccc2O)nc(Nc2cc(Cl)ccc2O)c1[N+](=O)[O-]` [TCMDC-125765], the figure is -25.8%; as for `O=C(C=Cc1ccc(Cl)c(Cl)c1)NCCCCCN1CCC(CCCNC(=O)c2ccc3c(c2)OCO3)CC1` [TCMDC-139574], 21.18%; as for `c1ccc(C(c2cccs2)N2CCN(Cc3ccc(OCCCN4CCCCC4)cc3)CC2)cc1` (stereo not shown) [TCMDC-141954], 38.42%. Under `Clc1ccc(CNCCCCCCCNCc2ccc(Cl)c(Cl)c2)cc1Cl` [TCMDC-138075] stands 16.46%; under `O=C(NC1CCC(N2CCC(Cc3ccc(F)cc3)CC2)CC1)c1cc2ccccc2[nH]1` (stereo not drawn) [TCMDC-132894], 45.26%; under `COc1ccc(/C=C/C(=O)Nc2ccc(-c3ccncc3)cc2)cc1CCCN(C)C` [TCMDC-132082], 72.07%. On to `CCC1CN(S(=O)(=O)c2ccc3c(c2)NC(=O)CC(=O)N3)c2cc(Cl)ccc2O1` (stereo not drawn) [TCMDC-125278], for which the “% Inhibition” value was found to be 25.65%. Under `O=C(Nc1ccc(-c2cccc(-c3nc4ccc(F)cc4[nH]3)c2)cc1)Nc1ccsc1` [TCMDC-133218] stands -7.279%; under `O=C(/C=C/c1ccc(Cl)c(Cl)c1)NCCC1CCC(N2CCC(c3c[nH]c4ccc(O)cc34)CC2)CC1` (stereo not shown) [TCMDC-139824], -86.05%. Under `Cc1nc(N)nc(N)c1-c1cccc(Cl)c1` [TCMDC-137375] stands 13.21%; under `CC(C)(C)c1ccc(CN2CCC(CNC(=O)c3cc(-c4ccccc4)nc4ccccc34)CC2)cc1` [TCMDC-139154], 75.79%; under `CC(=O)Nc1ncc(C(=O)Nc2ccc(-c3cccc(-c4nc5ccc(F)cc5[nH]4)c3)cc2)s1` [TCMDC-136912], 21.3%. As for `Cc1cn(CC(=O)Nc2cccc(-c3cccc(-c4nc5ccc(C(F)(F)F)cc5[nH]4)c3)c2)c(=O)[nH]c1=O` [TCMDC-137036], the figure is 18.51%; as for `Cc1cc(-c2ccc(NC(=O)N3CCc4cc(Br)c(N5CCN(C)CC5)cc43)cc2)ccc1C#N` [TCMDC-139293], -18.89%. Turning to `CN1CCCC1CCNc1ncc2c(-c3ccc(NC(=O)Nc4cc(C(F)(F)F)ccc4F)c(F)c3)nn(C)c2n1` (stereo not drawn) [TCMDC-141610], the “% Inhibition” value was found to be 99.17%.

On to `Cc1ccc(Sc2ccc(NC(=O)CN3CCN(C(=O)c4ccco4)CC3)cc2)cc1C` [TCMDC-124861], for which the “% Inhibition” value is given as 2.666%. As for `N=C(N)c1ccc(Oc2ccc(C(=N)N)cc2)cc1` [TCMDC-124287], the figure is 24.59%; as for `O=C(NC1CC1)c1ccc(N2CCCC(COc3ccccc3F)C2)nc1` (stereo not drawn) [TCMDC-134034], 24.35%. As for `O=S(=O)(c1cccc(C(F)(F)F)c1)N1CCC(CO)(Cc2cccc(C(F)(F)F)c2)CC1` [TCMDC-124606], the figure is 41.83%; as for `CC(C)(C)c1cc(C(=O)Nc2ccc(C(=N)N)cc2)c(O)c(C(C)(C)C)c1` [TCMDC-136316], 24.98%; as for `CC(C)Cn1cc(C2CCN(CCN3CCC(CNC(=O)c4ccc(NC(=O)c5cc(Cl)cc(Cl)c5)cc4)CC3)CC2)c2ccccc21` [TCMDC-138868], 108.5%. Under `CCOc1cc(Cc2cnc(N)nc2N)ccc1OC` [TCMDC-137931] stands 24.72%; under `CC(Cc1ccc(Cl)cc1)Nc1nc(NC2CCCC2)nc(N2CCC(C#N)(c3ccccc3)CC2)n1` (stereo not shown) [TCMDC-139928], -79.71%. For `Cc1[nH]c2ccc(C#N)cc2c(=O)c1Br` [TCMDC-135219], the “% Inhibition” value is listed as 27.39%. Under `CC(C)NCc1cccc(-c2ccc(NC(=O)c3ccc(F)cc3)cc2)c1` [TCMDC-132666] stands -42.89%. As for `CCN1CCC(NCc2ccc(-c3ccc(Cl)s3)cc2)CC1` [TCMDC-141263], the “% Inhibition” value was determined as 93.74%. Under `CN(C)C(=O)CC(=O)NCc1cccc(Cl)c1` [TCMDC-131747] stands 5.736%; under `CC1=C(C(=O)Nc2cc3cn[nH]c3cc2F)C(c2cccc(O)c2F)CC(=O)N1` (stereo not shown) [TCMDC-136296], 76.63%; under `CC(C)NCc1ccc(-c2ccc(-c3nc4ccc(C(F)(F)F)cc4[nH]3)cc2)cc1` [TCMDC-132741], -41.38%. Under `O=c1[nH]c(NCCCCCN2CCC(c3c[nH]c4ccccc34)CC2)ncc1Cc1ccc(Cl)c(Cl)c1` [TCMDC-139189] stands 16.9%; under `CCOc1ccc(-c2nonc2NC(=O)c2ccccc2)cc1OCC` [TCMDC-125199], 91.48%. Under `CC(C)(CNCc1ccc(C(F)(F)F)cc1)c1nc(-c2ccc(Cl)c(O)c2)c(-c2ccnc(N)n2)[nH]1` [TCMDC-141162] stands 38.42%; under `c1ccc(-c2cccc(-c3ccccn3)n2)nc1` [TCMDC-123985], -15.75%.

Consider `CN(C)Cc1cccc(-c2ccc(NC(=O)c3ccc4c(=O)n(Cc5cnn(C)c5)cnc4c3)cc2)c1` [TCMDC-132370], for which the “% Inhibition” value was determined as -68.25%. As for `O=C(Nc1cccc(-c2nn3ncccc3c2-c2ccnc(Nc3ccccc3)n2)c1)c1c(F)cccc1F` [TCMDC-134631], the figure is -2.939%; as for `Cc1cc(-c2cccc3c(C(=O)N4CCc5cc6nccc(N7CCN8CCC[C@H]8C7)c6cc54)cccc23)cc(C)n1` [TCMDC-139793], 31.07%. With `CC(CCc1ccccc1)NCC(O)c1cccc(C(F)(F)F)c1` (stereo not drawn) [TCMDC-131247], the “% Inhibition” value is 18.39%. Regarding `O=C(Nc1cccc(CN2CCCN(Cc3ccccc3)CC2)c1)c1cc2ccccc2s1` [TCMDC-141864], the “% Inhibition” value stood at -29.46%.

For `O=C(Cc1cccc(O)c1)Nc1ccc(-c2cccc(-c3nc4ccc(C(F)(F)F)cc4[nH]3)c2)cc1` [TCMDC-132176], the “% Inhibition” value is 0.6072%. Under `Cc1cc(C)c2c(c1)C(=NO)CCN2` [TCMDC-140382] stands -79.12%; under `CN1CCC(Oc2ccc(CN3CC[C@H](NC(=O)c4ccc(F)c(F)c4)C3)c3ccccc23)C1` (stereo partly shown) [TCMDC-135278], 72.64%; under `CCc1sc(CN(CCCNc2cc(=O)c3ccccc3[nH]2)Cc2sc(CC)c(Br)c2-c2ccsc2)c(-c2ccsc2)c1Br` [TCMDC-140753], 49.24%. Under `Cc1ccc(Nc2nccc(Nc3ccc4c(C)[nH]nc4c3)n2)cc1F` [TCMDC-138542] stands -63.2%.

Turning to `O=S1(=O)C=C(c2ccccc2)CC1` [TCMDC-125863], the “% Inhibition” value is -1.513%. As to `CCN1CCCC1CN(Cc1ccc(-c2ccc(C(F)(F)F)cc2)cc1)C(=O)Cn1c(CCc2cccc(F)c2F)nc(=O)c2ccccc21` (stereo not shown) [TCMDC-141061], the “% Inhibition” value was determined as 68.75%. Under `Cc1cc(C2NC(=O)c3ccccc3N2)c(C)n1-c1ccc2c(c1)OCO2` (stereo not shown) [TCMDC-125051] stands 5.355%; under `CCCCCCCCc1c(C)[nH]c(C)c(I)c1=O` [TCMDC-137430], 48.86%. As for `CCn1cc2c3c(cc(C(=O)N[C@@H](Cc4ccccc4)[C@H](O)CNCc4cccc(OC)c4)cc31)N(C)S(=O)(=O)CC2` [TCMDC-135784], the figure is 29.74%; as for `Cc1ccc2nc(-c3ccc(C=CC(=O)NC4CCN(Cc5ccccc5)CC4)cc3)[nH]c2c1` [TCMDC-140401], 2.225%; as for `COc1ccccc1CNC(=O)c1nn(-c2ccc(Cl)cc2)c(=O)c2ccccc12` [TCMDC-125601], -3.161%. Regarding `COc1cccc2cc(C(=O)N[C@@H](CC(C)C)C(=O)NC3CC[C@@H](C)N(C(=O)Nc4ccncc4)CC3=O)oc12` (stereo partly shown) [TCMDC-134320], the “% Inhibition” value is on record as -6.979%.

As for `NC(N)=NN=Cc1ccc2ccc3ccccc3c2c1` [TCMDC-137902], the “% Inhibition” value was 101.6%.
